# According to the supplement of paper PMC12494721:
# Where a name gives a salt, the structure may show the parent alone.
# Tests used:
# Details in all cases: 20 µM; incubation time: 27 h, anaerobic, 37 °C;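 for the amine columns active = adjusted P below 0.05 in both replicates with a change the same way and a mean fold change under 0.8 or over 1.25; inactive = the rest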
# [1] = test system: Clostridium sporogenes DSM 1664; experiment: growth (OD595) fold change vs plate DMSO controls (fold change (ratio)); higher = more growth
# Method in brief: (§1)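 The measure reported is growth, taken as fold change against the median of DMSO controls on the same plate. Anaerobic mGAM cultures in 96-well plates (27 h, 37 °C) were read at 595 nm, blank-subtracted, corrected for compound background using 20 µM compound solutions in water, and multiplied by a calibration factor of 5 to give OD. Any fold change above 1.5 became NA, and 2 biological replicates were averaged.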
# Escherichia coli IAI1 [2] = experiment: as above
# Method in brief: as §1
# [3] = test system: Klebsiella aerogenes DSM 30053; experiment: as above
# Method in brief: as §1
# [4] = test system: Ruminococcus gnavus DSM 108212; experiment: as above
# Method in brief: as §1
# [5] = test system: Klebsiella aerogenes DSM 30053; experiment: fold change of Histamine concentration vs plate DMSO controls (fold change (ratio)); higher = more amine produced, active = hit call of the paper (significant change in both replicates, either direction)
# Method in brief: (§2)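 In 80 µL wells, cultures of four gut bacterial strains in mGAM started at OD 0.1 before a 1:1 dilution and grew anaerobically at 37 °C for 27 h. Compounds were added to 20 µM final, except sweeteners at 50 µM final. After extraction of whole cultures with cold acetonitrile/methanol plus 0.1% formic acid and centrifugation, amines were measured by LC–triple-quadrupole MS in dynamic MRM mode against external calibration curves, with within-batch drift correction. Values give fold change over DMSO controls on the same plate, averaged across 2 biological replicates.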
# [6] = test system: Clostridium sporogenes DSM 1664; experiment: fold change of Tryptamine concentration vs plate DMSO controls (fold change (ratio)); higher = more amine produced, active = hit call of the paper (significant change in both replicates, either direction)
# Method in brief: as §2
# [7] = test system: Ruminococcus gnavus DSM 108212; experiment: as above
# Method in brief: as §2
# Escherichia coli IAI1 [8] = experiment: fold change of Putrescine concentration vs plate DMSO controls (fold change (ratio)); higher = more amine produced, active = hit call of the paper (significant change in both replicates, either direction)
# Method in brief: as §2
# [9] = test system: Klebsiella aerogenes DSM 30053; experiment: as above
# Method in brief: as §2
# Escherichia coli IAI1 [10] = experiment: fold change of Cadaverine concentration vs plate DMSO controls (fold change (ratio)); higher = more amine produced, active = hit call of the paper (significant change in both replicates, either direction)
# Method in brief: as §2
# [11] = test system: Klebsiella aerogenes DSM 30053; experiment: as above
# Method in brief: as §2
# [12] = test system: Ruminococcus gnavus DSM 108212; experiment: fold change of 2-Phenylethylamine concentration vs plate DMSO controls (fold change (ratio)); higher = more amine produced, active = hit call of the paper (significant change in both replicates, either direction)
# Method in brief: as §2
Compound,growth [1],growth (Escherichia coli IAI1 [2]),growth [3],growth [4],fold change of Histamine concentration [5],fold change of Tryptamine concentration [6],fold change of Tryptamine concentration [7],fold change of Putrescine concentration (Escherichia coli IAI1 [8]),fold change of Putrescine concentration [9],fold change of Cadaverine concentration (Escherichia coli IAI1 [10]),fold change of Cadaverine concentration [11],fold change of 2-Phenylethylamine concentration [12]
CC[N+]1(C)CCCC(OC(=O)C(O)(c2ccccc2)c2ccccc2)C1 (centres undefined) [Pipenzolate bromide],0.938,0.997,0.994,1.05,0.982 (inactive),0.957 (inactive),0.956 (inactive),1.06 (inactive),1 (inactive),0.988 (inactive),1.01 (inactive),0.926 (inactive)
Oc1ccc(Cl)cc1Cc1cc(Cl)ccc1O,0.8,0.854,0.898,0.861,1.12 (inactive),0.557 (inactive),0.513 (active),1.15 (inactive),0.996 (inactive),1.66 (active),0.986 (inactive),0.605 (inactive)
COCC(C)N(C(=O)CCl)c1c(C)csc1C (centres undefined),1.06,1.02,1.03,0.986,0.989 (inactive),1.02 (inactive),0.991 (inactive),1.01 (inactive),1.01 (inactive),0.953 (inactive),1.04 (inactive),0.941 (inactive)
N#Cc1nn(-c2c(Cl)cc(C(F)(F)F)cc2Cl)c(N)c1[S+]([O-])C(F)(F)F (centres undefined),1.16,0.982,0.977,1.02,1.1 (inactive),1.13 (inactive),1.06 (inactive),1.05 (inactive),1.05 (inactive),0.937 (inactive),1.08 (inactive),1.27 (inactive)
CCC(CC)Nc1c([N+](=O)[O-])cc(C)c(C)c1[N+](=O)[O-],1.11,1.01,0.983,1.02,1.07 (inactive),1.04 (inactive),0.998 (inactive),0.991 (inactive),1.01 (inactive),1.01 (inactive),0.992 (inactive),1.01 (inactive)
N#CCNC(=O)c1cnccc1C(F)(F)F,1.08,1,0.999,1.12,1.02 (inactive),1 (inactive),1 (inactive),1.01 (inactive),1.01 (inactive),1.03 (inactive),0.997 (inactive),0.951 (inactive)
CC[C@H](C)[C@H]1O[C@]2(C=C[C@@H]1C)C[C@@H]1C[C@@H](C/C=C(\C)[C@@H](O[C@H]3C[C@H](OC)[C@@H](O[C@H]4C[C@H](OC)[C@@H](O)[C@H](C)O4)[C@H](C)O3)[C@@H](C)/C=C/C=C3\CO[C@@H]4[C@H](O)C(C)=C[C@@H](C(=O)O1)[C@]34O)O2.CO[C@H]1C[C@H](O[C@H]2[C@H](C)O[C@@H](O[C@@H]3/C(C)=C/C[C@@H]4C[C@@H](C[C@]5(C=C[C@H](C)[C@@H](C(C)C)O5)O4)OC(=O)[C@@H]4C=C(C)[C@@H](O)[C@H]5OC/C(=C\C=C\[C@@H]3C)[C@]54O)C[C@@H]2OC)O[C@@H](C)[C@@H]1O [Avermectin B1],1.13,1.06,0.967,0.91,0.906 (inactive),0.921 (inactive),0.929 (inactive),1.06 (inactive),0.985 (inactive),0.996 (inactive),0.995 (inactive),0.883 (inactive)
N#Cc1sc2c(=O)c3ccccc3c(=O)c=2sc1C#N,1.14,1.02,0.963,1.01,0.994 (inactive),0.877 (inactive),0.906 (inactive),1.02 (inactive),1.01 (inactive),1.02 (inactive),0.992 (inactive),0.827 (inactive)
COc1ccc(C(=CC(=O)N2CCOCC2)c2ccc(Cl)cc2)cc1OC (mixture of isomers),1.18,1.01,1.01,0.966,1.01 (inactive),1.11 (inactive),1.08 (inactive),0.946 (inactive),0.965 (inactive),0.929 (inactive),1.06 (inactive),1.09 (inactive)
O=C(O)C(F)(F)C(F)(F)C(F)(F)C(F)(F)C(F)(F)C(F)(F)C(F)(F)C(F)(F)F [PFNA (Perfluorononanoic acid)],1.04,1,1.01,1.05,1.01 (inactive),0.955 (inactive),0.968 (inactive),1.01 (inactive),0.994 (inactive),1.03 (inactive),0.982 (inactive),0.915 (inactive)
CS(=O)(=O)c1cc(C(F)(F)F)ccc1C(=O)c1cnoc1C1CC1,0.937,1.09,1.09,0.964,0.825 (inactive),0.986 (inactive),0.989 (inactive),0.958 (inactive),0.976 (inactive),0.905 (inactive),1.01 (inactive),1 (inactive)
CC(C)(C)C(O)(CCc1ccc(Cl)cc1)Cn1cncn1 (centres undefined),0.978,1.03,1.01,1.02,0.981 (inactive),1.24 (inactive),1.07 (inactive),0.998 (inactive),1.03 (inactive),1.01 (inactive),1.03 (inactive),1.15 (inactive)
CC(C1CC1)C(O)(Cn1cncn1)c1ccc(Cl)cc1 (mixture of isomers),0.851,0.991,0.991,0.941,1.01 (inactive),0.92 (inactive),0.994 (inactive),1.01 (inactive),0.996 (inactive),1 (inactive),0.995 (inactive),0.953 (inactive)
CCc1cnc(C2=NC(C)(C(C)C)C(=O)N2)c(C(=O)O)c1 (centres undefined),1,1.06,0.985,1.09,1 (inactive),0.954 (inactive),1.01 (inactive),1.03 (inactive),1.02 (inactive),0.991 (inactive),0.993 (inactive),0.984 (inactive)
CNC(=O)/C=C(\C)OP(=O)(OC)OC,1.06,1.01,1.01,0.948,1.01 (inactive),1.05 (inactive),0.985 (inactive),0.968 (inactive),0.986 (inactive),1.05 (inactive),0.998 (inactive),1.06 (inactive)
CCNCC(O)c1cccc(O)c1 (centres undefined) [Etilefrine hydrochloride],0.977,0.971,0.996,0.981,1.05 (inactive),1.03 (inactive),0.959 (inactive),0.997 (inactive),1.01 (inactive),0.991 (inactive),0.987 (inactive),0.949 (inactive)
CN1COCN(Cc2cnc(Cl)s2)/C1=N\[N+](=O)[O-],0.973,1.02,1,0.969,1.01 (inactive),0.906 (inactive),0.912 (inactive),1.03 (inactive),1.01 (inactive),1.03 (inactive),0.993 (inactive),0.88 (inactive)
CC(C)(C)NCC(O)c1cc(Cl)c(N)c(Cl)c1 (centres undefined) [Clenbuterol hydrochloride],1.03,1.02,1.01,1.13,0.983 (inactive),0.986 (inactive),1.02 (inactive),0.991 (inactive),0.983 (inactive),0.987 (inactive),1 (inactive),1.02 (inactive)
CN/C(=N\[N+](=O)[O-])NCc1cnc(Cl)s1,0.943,0.968,0.989,0.944,1.01 (inactive),0.953 (inactive),0.989 (inactive),0.98 (inactive),1 (inactive),1.07 (inactive),0.994 (inactive),1 (inactive)
CCOCn1c(-c2ccc(Cl)cc2)c(C#N)c(Br)c1C(F)(F)F,0.89,1,1.01,0.948,1 (inactive),0.999 (inactive),1.02 (inactive),1.03 (inactive),0.999 (inactive),1.03 (inactive),0.983 (inactive),1.01 (inactive)
"O=C1C=CC(=O)C=C1 [1,4-Benzoquinone]",0.883,0.868,0.844,0.66,0.996 (inactive),1.02 (inactive),1.18 (inactive),0.967 (inactive),1 (inactive),0.943 (inactive),1.11 (inactive),1.66 (active)
C[C@]12CC[C@H](O)C[C@H]1CC[C@@H]1[C@@H]2CC[C@]2(C)[C@@H](C3=CC(=O)OC3)CC[C@]12O [Digitoxigenin],1.02,1.02,0.986,1,1.06 (inactive),1.05 (inactive),1.02 (inactive),1.03 (inactive),1.01 (inactive),1.01 (inactive),0.989 (inactive),1.03 (inactive)
O=C1C2(Cl)C3(Cl)C4(Cl)C(Cl)(Cl)C5(Cl)C3(Cl)C1(Cl)C5(Cl)C24Cl (centres undefined),0,1.09,1.04,,1.07 (inactive),0.0206 (active),0.27 (active),1.05 (inactive),1.07 (inactive),1.14 (inactive),1.05 (inactive),0.297 (inactive)
CN1[C@@H]2CC[C@H]1C[C@@H](OC(=O)[C@H](CO)c1ccccc1)C2 [(L) Hyoscyamine],,1.03,1.06,1.08,0.941 (inactive),,1.13 (inactive),0.992 (inactive),0.94 (inactive),0.923 (inactive),1.02 (inactive),1.11 (inactive)
C[C@]12COC(=O)C[C@@H]1CC[C@@H]1[C@@H]2CC[C@@]2(C)[C@H]1CC[C@]2(C)O [Oxandrolone],0.947,0.993,1.03,0.877,0.945 (inactive),0.945 (inactive),1.01 (inactive),0.974 (inactive),0.991 (inactive),1.02 (inactive),0.999 (inactive),1.06 (inactive)
CC(C)(C)C(O)C(Oc1ccc(Cl)cc1)n1cncn1 (centres undefined),0.989,1.11,0.994,0.928,0.993 (inactive),0.962 (inactive),0.998 (inactive),1.08 (inactive),0.999 (inactive),0.937 (inactive),1 (inactive),0.975 (inactive)
